Compounds without any hit were thinned out: in the full panel of roughly 79,000, 15% have a hit. Values without a mark were called inactive. Cut-off read from the data, not from the text of the source: active = growth inhibition above about 70%; inactive = the rest.

This assay is described as follows: NCI Yeast Anticancer Drug Screen. Data for the bub3 strain (AID 167). Particulars: S. cerevisiae bub3 mutant strain, at 50.0 µM, stronger effect = higher value. An outline of the steps: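 Yeast carrying a defined mutation is treated with each compound, and growth is compared with that of vehicle-exposed cells to give inhibition.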
As for `CCCCCNC(=O)c1csc(-c2csc(CCNC(C)=O)n2)n1`, the growth inhibition was 16.1%.

As for `COc1ccc(-c2oc3cc(OC)c(OC)c(OC)c3c(=O)c2O)cc1O`, the growth inhibition is 65.4%.

Consider `CC1=C(C(=O)NN)CC/C1=N\N`, for which the growth inhibition was -9.3%.

`O=[N+]([O-])c1ccc(N/N=C(/c2ccc3ccccc3c2)c2ccccc2F)c([N+](=O)[O-])c1`: the growth inhibition was -1.85%. With `Nc1ccn(C2CC(F)C(CO)O2)c(=O)n1` (stereo not given) the figure was 7%. With `Cc1cn(-c2c(C)c(C)c(-n3c(C)ccc3C)c(C)c2C)cc1C` the figure was 4.85%; with `CC(O)CSCC(C)O` (stereo not given), -7.7%. Consider `CCOC(=O)C(=CNC(=S)Nc1ccc(Cl)c(Cl)c1)C(=O)OCC`, for which the growth inhibition is 39%.

For the compound `COc1ccccc1N(CN1C(=O)CCC1C(=O)O)C(C)=O` (stereo not given), the growth inhibition was -9.1%. With `CC1=CC(C)(C)Nc2ccccc21` the figure was 6.95%.

With `Cc1ccc(N=NC2=C3Sc4ccccc4N=C2N(c2ccc(Br)cc2)C(=S)N3c2ccc(Cl)cc2)cc1`, the growth inhibition is -3.4%. With `CCN(CC)C(=S)N1CCCCC1` the figure was -15.9%; with `O=C(c1cccc([N+](=O)[O-])c1)N1CCOCC1`, 3.7%.

For `Cc1ccc(N2C(=O)/C(=C/c3ccc(N(CCC#N)CCC#N)cc3)CC2(O)c2ccccc2)cc1` (stereo not given), the growth inhibition was -13.1%.

As for `O=C(c1cc([N+](=O)[O-])cc([N+](=O)[O-])c1)N1CCCC1`, the growth inhibition is 16.4%. With `CCOc1ccc(NC(=O)c2cccc(C(=O)Nc3ccc(OCC)cc3)c2)cc1` the figure was -5.35%; with `Cc1cc(C)c(N(C)C(=O)CCC(=O)O)c(Br)c1`, 9%; with `COc1cc(NCCN=C(N)NC#N)c2ncccc2c1`, -15.4%.

Regarding `CCOC(=O)c1ccc(-c2ccc(C(=O)OCC)cc2[N+](=O)[O-])c([N+](=O)[O-])c1`, the growth inhibition is 9.7%.

Regarding `Cc1ccc(S(=O)(=O)OCC(C)(C)CC#N)cc1`, the growth inhibition is 46.4%. With `C1C[OH+]CCNCC[OH+]CC[OH+]CCN1.[Cl-].[Pt+4]` the figure was 3.5%; with `COc1cc(OC)c(/C=C2\N=C(C)N(Nc3nnc(NN4C(=O)/C(=C/c5c(OC)cc(OC)cc5OC)N=C4C)c4ccccc34)C2=O)c(OC)c1`, -2.7%; with `O=C1/C(=N\O)C2CCC1C2` (stereo not given), -9.2%. With `CCOC(=O)c1ccc(NC(=O)Nc2cc(Cl)ccc2OC)cc1` the figure was 34%; with `O=C(O)CCc1ccc2c(c1)CC1(Cc3ccccc3C1)C2`, 48.1%; with `COc1ccc(C(=CCC(C)C2CCC3[C@@H]4C(OC(C)=O)CC5CC(OC(C)=O)CC[C@]5(C)C4CC(OC(C)=O)[C@]23C)c2ccc(OC)cc2)cc1` (stereo not given in full), 24.1%. In the case of `CC1=CC(C)(C)N=C2SC(c3ccc(N)cc3)=NN12`, the growth inhibition was 18.5%. For `CN(C)c1ccc(/C=C/C(=O)/C=C/c2ccc(N(C)C)cc2)cc1`, the growth inhibition was -12.2%.

As for `O=C(Nc1ccc(Cl)cc1Cl)C(=O)C(C(=O)c1ccncc1)C1OC(=O)c2ccccc21` (stereo not given), the growth inhibition was 7.95%. With `OCCCOCc1ccccc1`, the growth inhibition was 17.5%. On to `COc1cc(NCC2COc3c(ccc(OC)c3OC)C2=O)c([N+](=O)[O-])cc1OC` (stereo not given), for which the growth inhibition is -5.3%. With `CC(C)(C)/C=C/N=NNc1ccccc1C(=O)NC(C)(C)C` the figure was -2%. With `CC(=O)OCC(OC(C)=O)C(OC(C)=O)C(OC(C)=O)c1cnn(-c2ccccc2)n1` (stereo not given) the figure was 5.6%. With `NCCCc1ccc(C(=O)O)cc1` the figure was 5.85%; with `CCOC(=O)Nn1c(C)nnc1CC#N`, 0.65%. Regarding `CC(=O)/C=C/CCC(=O)/C=C/C(=O)OC(CCC(=O)/C=C/C(=O)O)CC(C)=O` (stereo not given), the growth inhibition is -24.1%. With `Cc1cc2nc(CCC(=O)O)c(=O)[nH]c2cc1C` the figure was -24%; with `CCOc1ccc(NC(=O)C2=C(C)NC(C)=C(C(=O)Nc3ccc(OCC)cc3)C2c2ccccc2)cc1`, -16.2%; with `CCOC(=O)C(C)(C)Oc1ccc2c(-c3ccc(Cl)cc3)cc(=O)oc2c1`, -11.9%. With `Cc1ccc(N=C2N=C(N3CC(C)OC(C)C3)c3ccccc32)cc1` (stereo not given) the figure was 0%.

For the origin of these results see PubChem BioAssay (NCI).
